In PubChem BioAssay (NCI) one finds growth inhibition data, which are given here for 21 compounds.

The panel holds about 79,000 compounds, 15% with a hit somewhere; the sample as a whole holds those more often. Unmarked numbers belong to inactive results. Activity calls are given as the source filed them. No stated cut-off is given here; in the data, active means growth inhibition above about 70%; inactive means the rest. Where a SMILES comes first, the peptide text is derived from it. The star is where a group is joined. Cbz = O=C(OCc1ccccc1)*

Experiment [1] in a line: NCI Yeast Anticancer Drug Screen. Data for the rad50 strain (AID 155).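 Further: 0% = growth of vehicle-only cultures of the same strain.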 As to conditions: S. cerevisiae rad50 strain growth inhibition; at 50.0 µM; stronger effect = higher value. The essentials: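 Relative growth inhibition (compound vs vehicle) was measured in yeast with a defined repair-gene alteration.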
A short description of experiment [2]: NCI Yeast Anticancer Drug Screen. Data for the mec2-1 strain (AID 157). The note with it: S. cerevisiae mec2-1 strain, at 50.0 µM, stronger effect = higher value. A digest of the protocol: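 Strain: mec2-1 (DNA repair/cell cycle alteration). Compound exposure, then growth measured; inhibition expressed relative to vehicle.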
The nature of experiment [3]: NCI Yeast Anticancer Drug Screen. Data for the sgs1 mgt1 strain (AID 161).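 Further: 0% = growth of cultures given vehicle only.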 As to conditions: S. cerevisiae sgs1 mgt1 strain, at 50.0 µM, stronger effect = higher value. A digest of the protocol:
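Test agents were incubated with a DNA-repair-mutant yeast strain. Growth was then read and compared against vehicle-treated controls.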

The nature of experiment [4]: NCI Yeast Anticancer Drug Screen. Data for the cln2 rad14 strain (AID 165).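 Further: 0% = growth equal to vehicle treated cultures.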 As to conditions: S. cerevisiae cln2 rad14 strain, at 50.0 µM, stronger effect = higher value. A digest of the protocol:
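Compounds are applied to the cln2 rad14 yeast strain, and growth is then compared with that of vehicle-treated cultures to give inhibition.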

Experiment [5] can be described thus: NCI Yeast Anticancer Drug Screen. Data for the bub3 strain (AID 167). The note with it: S. cerevisiae bub3 mutant strain, at 50.0 µM, stronger effect = higher value. A digest of the protocol: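 Screening used yeast with an engineered genetic alteration affecting cell cycle control. Compound-exposed cultures were compared with vehicle cultures, and reduced growth was taken as inhibition.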

A short description of experiment [6]: NCI Yeast Anticancer Drug Screen. Data for the mlh1 rad18 strain (AID 175). As to conditions: S. cerevisiae mlh1 rad18 strain growth inhibition; at 50.0 µM; stronger effect = higher value. The essentials:
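Read-out is yeast growth inhibition, calculated against vehicle-only controls. The compound was applied to a strain engineered with DNA damage repair alterations.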

With `O=C(O)CC(Cc1ccccc1)C(=O)O` (stereo unspecified), the growth inhibition in experiment [1] was 1%; in experiment [2], -3.45%; in experiment [3], -26.1%; in experiment [4] it was -17.8%; in experiment [5], -31.9%; in experiment [6] it was 2.05%.
On to `Cn1c(=O)nc2n(C)c3ccccc3cc-2c1=O`, for which the growth inhibition is 9.95% in experiment [1]; -12.4% in experiment [2]; -3.95% in experiment [3]; -6.85% in experiment [4]; -12.7% in experiment [5]; 1.8% in experiment [6].
In the case of `O=c1[nH]c2cc(Cl)ccc2nc1C1=C(O)c2ccccc2C1`, the growth inhibition in experiment [1] is 32%; in experiment [2] it was 12.7%; in experiment [3] it was 23.6%; in experiment [4], 3.35%; in experiment [5], 6.7%; in experiment [6] it was 30.6%.
For `COc1c(C)c2nc3ccccc3[nH]c2c2c(=O)ccnc12`, the growth inhibition was -3.8% in experiment [1]; -29.6% in experiment [2]; -12.4% in experiment [3]; 14.8% in experiment [4]; -21.9% in experiment [5]; 46.1% in experiment [6].
In the case of `COc1ccc(N=Cc2c(O)ccc3ccccc23)cc1`, the growth inhibition is 12% in experiment [1]; 48% in experiment [2]; 43.1% in experiment [3]; 0.95% in experiment [4]; 32% in experiment [5]; 63% in experiment [6].
`S=C(S)NCNC(=S)S.[Zn+2]`: the growth inhibition in experiment [1] was 1.65%; in experiment [2], 12.2%; in experiment [3] it was 26.1%; in experiment [4], -64.2%; in experiment [5] it was 28.2%; in experiment [6], 29.4%.
Take `C=C(Br)c1ccc2c(c1)OCO2`: the growth inhibition is 30% in experiment [1]; 15.7% in experiment [2]; 20.9% in experiment [3]; 8% in experiment [4]; 4.05% in experiment [5]; -8.55% in experiment [6].
Take `CC(=N/O)/C(C)=C/c1ccccc1`: the growth inhibition in experiment [1] is 10.1%; in experiment [2], 7.3%; in experiment [3], 1.4%; in experiment [4] it was 8.4%; in experiment [5], 6.25%; in experiment [6], 2.7%.
In the case of `O=C(O)c1c(F)c(F)c(-c2c(F)c(F)c(C(=O)O)c(C(=O)O)c2F)c(F)c1C(=O)O`, the growth inhibition is 1.5% in experiment [1]; 5.5% in experiment [2]; -5% in experiment [3]; 7.05% in experiment [4]; 0.55% in experiment [5]; -6.45% in experiment [6].
As to `O=C(CN1C(=O)CC(c2ccccc2)(c2ccccc2)C1=O)N1CCN(CCO)CC1`, the growth inhibition in experiment [1] is -0.35%; in experiment [2] it was -4.6%; in experiment [3] it was -22.1%; in experiment [4], -5.25%; in experiment [5], -16.2%; in experiment [6] it was 2.3%.
As to `Cc1cc(C)c(C)c(C)c1C`, the growth inhibition was 17.6% in experiment [1]; -8.15% in experiment [2]; 14.8% in experiment [3]; 2.55% in experiment [4]; -3.6% in experiment [5]; 20.6% in experiment [6].
Take `N=C1N=Nc2nc(C(C(=O)c3cccs3)c3nc4n(c3O)C(=N)N=N4)c(O)n21` (stereo unspecified): the growth inhibition in experiment [1] was -5.1%; in experiment [2] it was 17.1%; in experiment [3], -1.25%; in experiment [4], -15.3%; in experiment [5] it was 1.7%; in experiment [6] it was -12.3%.
As to `COC1=CC(=O)C(C(C)=O)=C(C2(C)C(=O)CCCC2=O)C1=O`, the growth inhibition in experiment [1] was -12.3%; in experiment [2], 0.5%; in experiment [3], -0.6%; in experiment [4], 6.25%; in experiment [5] it was 5.15%; in experiment [6], 7.25%.
Regarding `COC(=O)C(CO)NC(=O)C(CO)NC(=O)OCc1ccccc1` (stereo not drawn) (Cbz-Ser-Ser-OMe; configuration not given here), the growth inhibition is -9.8% in experiment [1]; 3.7% in experiment [2]; -0.25% in experiment [3]; 7.4% in experiment [4]; -10% in experiment [5]; -16.4% in experiment [6].
Take `O=C(Nc1ccccc1)Nc1ccc(-c2ccccc2)cc1`: the growth inhibition in experiment [1] was 13.7%; in experiment [2], 14.1%; in experiment [3], 13.1%; in experiment [4], 5.7%; in experiment [5], 37.6%; in experiment [6], 3.5%.
Turning to `Cc1cnc(SC(C)(C)C)c(C)c1`, the growth inhibition was -0.2% in experiment [1]; -20.2% in experiment [2]; -8.55% in experiment [3]; -68.6% in experiment [4]; 12.9% in experiment [5]; -10.5% in experiment [6].
Consider `c1ccc(C2OC3C4COC(O4)C3O2)cc1` (stereo unspecified), for which the growth inhibition in experiment [1] is -24.7%; in experiment [2], -19.9%; in experiment [3], -15.4%; in experiment [4], -19.1%; in experiment [5], -1.75%; in experiment [6] it was -9.7%.
As to `N#C/C(=C\c1cccc(Br)c1)c1nc2ccccc2c(=O)[nH]1`, the growth inhibition in experiment [1] was 5.75%; in experiment [2], 4.4%; in experiment [3], 0.2%; in experiment [4], 1.55%; in experiment [5], -14.4%; in experiment [6], -35.4%.
`CCCCCCCCCCCCCCCCCCCCCCCCCC(=O)O`: the growth inhibition in experiment [1] was 30.4%; in experiment [2], -20.2%; in experiment [3], 32.5%; in experiment [4], 4.5%; in experiment [5] it was 23.9%; in experiment [6] it was 4.95%.
In the case of `CCCCCCCCCCCCCC1CCC(CC)N1` (stereo unspecified), the growth inhibition was 92% (active) in experiment [1]; 93.7% (active) in experiment [2]; 92.2% (active) in experiment [3]; 91.6% (active) in experiment [4]; 91.8% (active) in experiment [5]; 91.8% (active) in experiment [6].
For the compound `C=C1CC(C2CCC(C)(C)C2)OC1=O` (stereo unspecified), the growth inhibition was 13.7% in experiment [1]; 8% in experiment [2]; 9.15% in experiment [3]; 17.3% in experiment [4]; 2.15% in experiment [5]; -0.8% in experiment [6].
